High-throughput results (PubChem BioAssay)
PERK inhibitor – block of dimerizer-induced PERK translation repression, primary screen, PERK inhibitor project, CHO PERK-DD cells, SEAP luminescence, HTS; Eukaryotic translation initiation factor 2-alpha kinase 3 (Homo sapiens), Q9NZJ5; CHO PERK-DD fusion, SEAP luminescence translation reporter; inhibition, % at 5.6 µM; 220,000 compounds, 0.17% hits;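 active = inhibition above the mean inhibition of all tested compounds plus 3 SD, set separately per screening campaign, cut at about 2.9% in these data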;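 note: PERK kinase domain activated by AP20187 dimerizer at 100 nM; 0% = DMSO with dimerizer and 100% = rapamycin at 8.4 µM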
eIF4E 4G PPI – eIF4E–eIF4G protein interaction inhibitors, primary screen, biochemical, uHTS, TR-FRET, eIF4GI fragment. Eukaryotic translation initiation factor 4E (Mus musculus) + Eukaryotic translation …. TR-FRET eIF4E-eIF4GI(517-606) binding, 2 h. inhibition, % at 21.7 µM. 220,000 compounds, 0.37% hits;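 active = inhibition above about 30%, limit read from the data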;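 note: 0% = full FRET control wells and 100% = background wells lacking eIF4GI fragment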
eIF4H FP inh – human eIF4H binding inhibitors, primary screen, translation initiation inhibitor project, biochemical, uHTS, fluorescence polarization; Eukaryotic translation initiation factor 4H (Homo sapiens), Q15056; eIF4H fluorescence polarization binding assay; inhibition, % at 35 µM; 290,000 compounds, 0.94% hits;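 note: calls also rest on retests at 20 µM and on dose response follow-up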
PABP FP inh – PABP poly(A) RNA binding inhibitors, primary screen, biochemical, fluorescence polarization, uHTS | AID 2014, 2009 | 290,000 compounds, 1% hits | inhibition, % at 35 µM | Polyadenylate-binding protein 1 (Homo sapiens), P11940;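 note: calls also rest on retests at 20 µM and on dose response follow-up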
PABP1 MLLE inh – inhibitors of PABP1 MLLE–PAM2 peptide binding, primary screen, biochemical, fluorescence polarization, FITC-PAM2, GST-MLLE; inhibition, % at 20 µM; 360,000 compounds, 0.36% hits; in the data active = inhibition above about 35%, passing the limit was not always enough;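 note: plate controls were DMSO wells with GST-MLLE for no effect and wells lacking GST-MLLE protein for full effect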
* = called active by the depositor; ? = inconclusive; / = no result given; + = active, no number; [ ] = remark or other dose. Most compounds without a hit are left out; they make up all but 1.6% or so of the library. Unless noted, the rule behind the calls is not given here.

SMILES	PERK inhibitor	eIF4E 4G PPI	eIF4H FP inh	PABP FP inh	PABP1 MLLE inh
Cc1ccc2c(c1)N(C)/C(=C/c1cccc[n+]1C)S2	/	/	5.7	64.0*	-144.8
COc1cccc(OC)c1C(=O)NC(=S)Nc1cc(-c2nc3ccccc3[nH]2)ccc1Cl	-1.4	0.4	+	90.0	16.4
O=C(NC(=S)Nc1cccc2cccnc12)c1cccs1	1.2	-1.1	3.6	-17.2	48.2*
CN1CCN(c2ccccc2NC(=O)c2ccc(-c3cccc([N+](=O)[O-])c3)o2)CC1	-1.6	3.1	-2.6	-3.4	3.2
CCCN(CCC)S(=O)(=O)c1ccc(C(=O)OCCN2C(=O)c3cccc4c(N5CCOCC5)ccc(c34)C2=O)cc1	0.1	30.6*[fluorescence artefact?]	128.6*	117.7*	111.9
CCn1c(CSc2nc3ccccc3s2)nnc1SCC(=O)c1ccc(O)c(O)c1	-0.7	-1.2	51.6*	9.9*	-56.8
CCOC(=O)N1CCC(NS(=O)(=O)c2ccc3c(c2)oc(=O)n3C)CC1	0.3	7.8	66.8*	56.0*	-0.5
CN(C)c1ccc(CCc2ccc(N)cc2)cc1	/	/	/	/	1.2
Cc1c(C(=O)NC(=S)Nc2ccc3c4c(cccc24)CC3)cccc1[N+](=O)[O-]	1.0	3.2	26.3	1.4	41.6*
N#C/C(=C/c1ccccc1OCc1ccc(F)cc1)c1ccc(C(=O)O)cc1	/	/	16.6	65.2*	-88.5
COc1cc(-c2noc(C)c2/C=C/c2ccc(C(=O)O)cc2)cc(OC)c1OC	/	/	100.4*	66.4*	4.7
N#CC(C#N)=Cc1cccn1-c1ccc(C(=O)O)cc1	-0.1	5.2	86.8*	104.1	0.2
COc1ccc(CC(=O)n2nc(-c3ccccc3)nc2NCc2ccco2)cc1	0.4	2.2	-11.2	-1.5	10.1
O=C(NCc1ccco1)c1ccc(S(=O)(=O)N2CCCCC2)cc1	0.5	-2.7	-6.7	-8.6	5.8
O=C1/C(=C/c2cccs2)SC(=S)N1NS(=O)(=O)c1ccccc1	0.1	-0.3	-9.1	12.0	-16.7
O=C1OC(c2ccc3c(c2)OCO3)=N/C1=C\c1ccc(C(=O)O)cc1	/	/	54.9*	-1.0	-0.4
O=C(/C=C/c1ccco1)NC(=S)Nc1cccc(C(=O)O)c1	/	/	86.3*	72.0*	20.3
CCN(CC)c1ccc(-c2n[nH]c(=S)n2-c2ccccc2)cc1	-0.7	-2.9	3.4*	75.1	4.7
NC(=O)C1=NOC(CNc2ncc(C(F)(F)F)cc2Cl)C1 (stereo not drawn)	1.6	5.8	-6.6	-11.9	6.1
CCC(CC)c1nc(NCCC(=O)O)c2ccccc2n1	3.1*	-4.6	1.7	1.8	9.5
COC(=O)[C@@]1(Cc2ccc(F)cc2)[C@H]2c3cc(C(=O)N(C)C)n(Cc4ccccc4)c3C[C@H]2CN1C(=O)c1ccccc1	-0.8	4.6	88.5	0.0	/
CC1(C)C(=O)Nc2ccccc2N1C(=O)COc1ccc(S(=O)(=O)N2CCOCC2)cc1Cl	-0.7	18.9	64.3	20.8*	-19.6
O=C(CSc1nnc2c3ccccc3c3ccccc3c2n1)Nc1ccccc1F	0.2	-2.1	85.3*	30.2	-9.9
c1ccc2[nH]c(CCCCCc3nc4ccccc4[nH]3)nc2c1	/	/	/	/	-27.1
Cc1oc(/N=C/c2ccc(Cl)cc2Cl)c(C#N)c1C	0.4	3.7	17.8	35.0	-3.0
SMILES	PERK inhibitor	eIF4E 4G PPI	eIF4H FP inh	PABP FP inh	PABP1 MLLE inh
NC(=O)c1cccc2c1-c1ccccc1/C2=N/NC(N)=S	/	/	-11.5	4.6	39.4*
O=C1CC(Sc2ncccn2)C(=O)N1c1ccccc1 (stereo not drawn)	0.5	-1.4	59.9	-4.5	16.9
O=C1CC(SCCc2nc3ccccc3[nH]2)C(=O)N1c1ccc(F)cc1 (stereo not drawn)	-0.1	1.8	0.7	7.8	36.4
Cc1ccc(S(=O)(=O)N2CCOCC2)cc1NC(=O)CSc1nc(N)cc(N)n1	/	/	/	/	-1.6
O=C(Nc1nc(-c2ccco2)c(-c2ccco2)s1)C1CC(=O)N(c2ccc3c(c2)OCCO3)C1 (stereo not drawn)	1.0	-16.7	84.3*	88.2*	-28.7
COc1cc2c(cc1OC)CN(C(=O)COc1ccccc1C#N)CC2	/	/	-15.7	2.2	7.1
Cc1cc(C(=O)CSc2nnc(N)s2)c(C)n1Cc1ccco1	-0.2	-1.7	36.2	5.5	-8.4
CCC(C)N1CCN(S(=O)(=O)Cc2ccccc2)CC1 (stereo not drawn)	/	/	-0.1	7.6	-0.8
CN(c1ccc(OCC(=O)OCC(=O)Nc2ccccc2)cc1)S(=O)(=O)c1cccs1	1.3	-4.2	+	73.8*	3.0
Cn1ncc(Cl)c1C(=O)N1CCN(S(=O)(=O)c2cccs2)CC1	/	/	-5.9	-8.1	-3.8
CC(C)Oc1ccc(CN=C(N)N=C(N)N)cc1Cl	0.7	3.4	+	118.6*	-21.2
CC(C)(C)c1c(Cl)c(O)c(-c2ccccc2)c(=O)n1-c1ccccc1	1.8	32.9*	-12.6	6.0	-16.4
CC(=O)c1ccc2c(c1)Nc1ccccc1S2	0.2	7.5	66.7*	77.0*	7.3
Cc1cc(C)n(-c2ccc(C(=O)OC(C)C(=O)Nc3ccc(C(N)=O)cc3)cc2)n1 (stereo not drawn)	/	/	/	/	-8.4
COc1cc(NS(=O)(=O)c2ccc(NC(=S)NC(=O)c3sc4ccccc4c3Cl)cc2)nc(OC)n1	0.9	-2.5	7.4	15.1	48.0*
N#Cc1c(N)n(-c2ccc(C(=O)O)cc2)c2nc3ccccc3nc12	1.0	-6.2	79.5*	37.0	-42.8
CC(C)CC(NC(=O)c1ccccc1)C(=O)N/N=C/c1ccco1 (stereo not drawn)	-0.2	10.5	57.8*	+	-7.6
CC1=CC2=NC(=O)/C(=C\c3cc(C)n(-c4ccccc4)c3C)C(=N)N2O1	1.8	80.3*[fluorescence artefact?]	30.5	-2.6	0.4
CC(C)S(=O)(=O)C1=NSC2=NC(=O)/C(=C\c3ccc(-c4ccccc4)o3)C(=N)N21	1.4	2.4	?	-7.5	-24.9
Cn1ncc2c(Nc3cc(Cl)cc(Cl)c3)ncnc21	/	/	6.1	-0.5	4.4
CCCCCOC(=O)C(C)Sc1n[nH]c(=O)[nH]c1=O (stereo not drawn)	1.2	1.2	4.7	5.6	-0.2
O=S(=O)(c1ccccc1)N1N=C(c2ccccc2)CC1c1ccco1 (stereo not drawn)	/	/	-1.7	6.7	/
O=c1c(Cl)c(NCc2ccc(F)cc2)cnn1C12CC3CC(CC(C3)C1)C2	-0.2	9.1	-7.8	5.2	-6.6
O=C1CCCCC1Sc1nnc(-c2ccc3c(c2)OCO3)o1 (stereo not drawn)	1.1	3.1	9.7*	74.5*	-37.8
Cc1nc(CSc2nsc(/C=C/N(C)C)c2C#N)cs1	0.5	2.0	?	11.2	-59.3
Cn1c(CCC(=O)O)nc2cc(S(=O)(=O)N3CCCC3)ccc21	/	/	/	/	-10.8
O=C(N/N=C/C=C/c1ccccc1)c1cccnc1	0.2	3.9	2.1	-7.8	-2.2
O=C(N/N=C/c1ccc(-c2ccccc2[N+](=O)[O-])o1)c1cncc(Br)c1	1.0	-1.8	10.2	11.2	18.8
NS(=O)(=O)c1ccc(NC(=O)c2ccc(-c3ccccc3)cc2)cc1	1.6	14.6	60.5	3.1	4.7
